Molecules are shown by their SMILES. Records with an inconclusive call do not appear. Active and inactive are the calls of the source. Calls come from the whole dose curve; as a rule, active = well fitted cell-killing curve with a large enough effect; inconclusive = small, poorly fitted or top-dose-only effect, or effect the other way; inactive = no such curve, though single readings can be large or run the other way.
Potency is the fitted concentration of half-maximal effect.

In this experiment the test system is Es-2. In words: Confirmatory qHTS for gynecologic anti-cancer compounds from libraries of approved drugs and bioactive compounds. Note: nearly all actives have a fitted effect of over 55% in size. The following applies: gynecologic cancer cell panel viability, ATPlite luminescence, 48 h; series mostly up to 57.6 µM. The method, boiled down:
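ATPlite luminescence read-out of cell viability; IC50 from 11-point 1:3 titrations, 57.5 uM to 0.977 nM, 48 h compound exposure at 37 C, 5% CO2. Cells seeded at 1,000/well 16 h before dosing.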
(In qHTS, concentration-response curves come from the screen itself.)
`CCNC(=O)C[C@@H]1N=C(c2ccc(Cl)cc2)c2cc(OC)ccc2-n2c(C)nnc21`: the Potency was 24.3 µM (active). As to `C[C@]12CC[C@H]3[C@@H](CCC4=CC(=O)CC[C@@H]43)[C@@H]1CC[C@@H]2OC(=O)CCc1ccccc1`, the Potency result was “inactive”. With `C[C@H]1CCC/C=C/C2C[C@H](O)C[C@H]2[C@H](O)/C=C/C(=O)O1` (some centres undefined), the Potency was 0.485 µM (active). Consider `C=C(C)[C@H]1Cc2c(ccc3c2O[C@@H]2COc4cc(OC)c(OC)cc4[C@@H]2C3=O)O1`, for which the Potency was 0.685 µM (active). Next, `CCN1CCN(C(=O)Cc2ccc(Nc3ncc(F)c(Nc4ccc(C(=O)Nc5ccccc5Cl)cc4)n3)cc2)CC1`: “inactive”; `O=C(O)Cc1ccccc1`: “inactive”.

For `CCC(=O)O[C@H]1CC[C@H]2[C@@H]3CCC4=CC(=O)CC[C@]4(C)[C@H]3CC[C@]12C`, the Potency result is “inactive”. Consider `C/C=C(/C)C(=O)O[C@H]1C(C)=C2[C@H]([C@@H]1OC(=O)CCCCCCC)[C@@](C)(OC(C)=O)C[C@H](OC(=O)CCC)[C@@]1(O)[C@H]2OC(=O)[C@@]1(C)O`, for which the Potency was 27.3 µM (active). For the compound `CCOc1ccccc1-n1c(C(C)N2CCN(C(=O)COc3ccc(Cl)cc3)CC2)nc2ccccc2c1=O` (centres undefined), the Potency was 3.43 µM (active).

(Values after PubChem BioAssay AID1345085 (National Center for Advancing Translational Sciences (NCATS), 2018).)
